Laboratory results as given in the supplement of paper PMC12350171.
Where a name gives a salt, the structure may show the parent alone. Values without a mark were called inactive.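 How the source made its calls: active = AUC significantly below DMSO controls by Student t-fit with adjusted P under 0.01; inactive = not significantly reduced.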

What follows are compounds tested on Haemophilus parainfluenzae (assay: growth AUC normalised to DMSO control (fraction of control); higher = less growth inhibition, active = hit call of the paper). Settings: 20 µM.
Summary of the method: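 Three biological replicates were carried out, with OD578 read hourly for 24 h. Before inoculation at a starting OD578 of 0.01, pathogens were passaged anaerobically twice; plates were pre-reduced mGAM containing 20 μM compound and 1% DMSO, sealed with breathable membranes, and the Haemophilus parainfluenzae medium carried added hemin and NAD. Area under each growth curve was calculated by the trapezoidal rule up to the exponential-to-stationary transition and normalised to DMSO controls on the same plate.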

Structure (SMILES) | growth AUC normalised to DMSO control
CN(C)CCC=C1c2ccccc2CCc2ccccc21 [Amitryptiline hydrochloride] | 0.958
Cc1onc(-c2ccccc2)c1C(=O)N[C@@H]1C(=O)N2[C@@H]1SC(C)(C)[C@@H]2C(=O)O [Oxacillin sodium] | 0.928
COc1cc2nc(N3CCN(C(=O)C4COc5ccccc5O4)CC3)nc(N)c2cc1OC (stereo not drawn) [Doxazosin mesylate] | 0.992
CC(C)(C(=O)c1cccnc1)c1cccnc1 [Metyrapone] | 0.991
C[C@H]1C[C@H]2[C@@H]3CCC4=CC(=O)C=C[C@]4(C)[C@@]3(F)[C@@H](O)C[C@]2(C)[C@@]1(O)C(=O)CO [Betamethasone] | 0.974
NC(=O)c1cccnc1 [Nicotinamide] | 1.04
Cc1c(NC(=O)c2cccnc2)c(=O)n(-c2ccccc2)n1C [Nifenazone] | 1.01
CN1CCN(C2=Nc3cc(Cl)ccc3Nc3ccccc32)CC1 [Clozapine] | 1.02
CCc1oc2ccccc2c1C(=O)c1cc(Br)c(O)c(Br)c1 [Benzbromarone] | 0.987
CC(C)(C)c1ccc(C(O)CCCN2CCC(C(O)(c3ccccc3)c3ccccc3)CC2)cc1 (stereo not drawn) [Terfenadine] | 0.88
C[C@]12CC[C@H]3C(=CCc4cc(O)ccc43)[C@@H]1CCC2=O [Equilin] | 1.02
O=C1c2ccccc2C(=O)C1c1ccccc1 [Phenindione] | 0.973
CC(C)NC[C@@H](O)COc1cccc2ccccc12 [(R) Propranolol hydrochloride] | 0.99
CC#C[C@]1(O)CC[C@H]2[C@@H]3CCC4=CC(=O)CCC4=C3[C@@H](c3ccc(N(C)C)cc3)C[C@@]21C [Mifepristone] | 0.994
COc1cc2ncnc(Nc3ccc(F)c(Cl)c3)c2cc1OCCCN1CCOCC1 [Gefitinib] | 0.971
COc1ccccc1OCC(O)CO (stereo not drawn) [Guaifenesin] | 1.04
Cc1cc(C(C)(C)C)c(O)c(C)c1CC1=NCCN1 [Oxymetazoline hydrochloride] | 0.991
CC(C)Cc1ccc([C@H](C)C(=O)O)cc1 [(S,+) Ibuprofen] | 0.941
N=C(N)NCc1cccc(I)c1 [Iobenguane sulfate] | 1.02

Structure (SMILES) | growth AUC normalised to DMSO control
C[C@H]1C[C@@H]2[C@H]([C@@H](O)C[C@@]3(C)[C@H]2CC[C@]3(O)C(=O)CO)[C@@]2(C)C=CC(=O)C=C12 [Methylprednisolone, 6-alpha] | 0.996
O=C(O)c1cccnc1Nc1cccc(C(F)(F)F)c1 [Niflumic acid] | 1.02
O=c1oc2ccccc2c(O)c1Cc1c(O)c2ccccc2oc1=O [Dicumarol] | 1.31
CC[N+](CC)(CC)CCC(O)(c1ccccc1)C1CCCCC1 (stereo not drawn) [Tridihexethyl chloride] | 1.05
CN(C/C=C/c1ccccc1)Cc1cccc2ccccc12 [Naftifine hydrochloride] | 0.977
O=C(COc1ccc(Cl)cc1)N1CCN(Cc2ccc3c(c2)OCO3)CC1 [Fipexide hydrochloride] | 0.836
CC(=O)N(O)CCCCCNC(=O)CCC(=O)N(O)CCCCCNC(=O)CCC(=O)N(O)CCCCCN [Deferoxamine mesylate] | 1.07
CCC1NC(=O)c2cc(S(N)(=O)=O)c(Cl)cc2N1 (stereo not drawn) [Quinethazone] | 1.16
CC(C(=O)O)c1ccc(C(=O)c2cccs2)cc1 (stereo not drawn) [Suprofen] | 0.987
COC(=O)C1=C(C)NC(C)=C(C(=O)OC(C)C)C1c1cccc2nonc12 (stereo not drawn) [Isradipine] | 1.02
CCN(CC)C(=O)Nc1ccc(OCC(O)CNC(C)(C)C)c(C(C)=O)c1 (stereo not drawn) [Celiprolol hydrochloride] | 0.991
Cc1onc(-c2ccccc2Cl)c1C(=O)N[C@@H]1C(=O)N2[C@@H]1SC(C)(C)[C@@H]2C(=O)O [Cloxacillin sodium salt] | 0.914
CN(C)[C@@H]1C(=O)C(C(=O)NCNCCCC[C@H](N)C(=O)O)=C(O)[C@@]2(O)C(=O)C3=C(O)c4c(O)cccc4[C@@](C)(O)[C@H]3C[C@@H]12 [Lymecycline] | 0.935
CC1CCc2c(N3CCC(O)CC3)c(F)cc3c(=O)c(C(=O)O)cn1c23 (stereo not drawn) [Nadifloxacin] | 0.0309 (active)
COC(=O)Nc1nc2cc(C(=O)c3cccs3)ccc2[nH]1 [Nocodazole] | 1.03
CC(=O)S[C@@H]1CC2=CC(=O)CC[C@]2(C)[C@H]2CC[C@@]3(C)[C@@H](CC[C@@]34CCC(=O)O4)[C@H]12 [Spironolactone] | 0.891
C[C@]1(Cn2ccnn2)[C@H](C(=O)O)N2C(=O)C[C@H]2S1(=O)=O [Tazobactam] | 1.02
CC(=O)CC(c1ccc([N+](=O)[O-])cc1)c1c(O)c2ccccc2oc1=O (stereo not drawn) [Acenocoumarol] | 0.992
CCCc1cc(=O)[nH]c(=S)[nH]1 [Propylthiouracil] | 0.991
